# According to PubChem BioAssay (EPA / NIEHS):
# The source made the active and inactive calls. Rule for the calls: active = hit-call score of the fitted dose curve at least 0.9, where 1 is the maximum; inactive = score below 0.9.
# Test system: not listed separately
# Test: CCTE_Deisenroth_DEVTOX-GLR_Pluri_CellCount: Viability Assessment in CCTE's DevTox GLR-Pluri Assay Evaluation of Total Cell Counts, Deisenroth Lab (AID 2284430)
# Description: CCTE_Deisenroth_DEVTOX-GLR_Pluri assay is a cell-based, multiplex-readout assay that uses RUES2-GLR, a human pluripotent cell line, with measurements taken at 48 hours after chemical dosing in a 384-well microplateCCTE_Deisenroth_DEVTOX-GLR_Pluri_CellCount is 1 of 4 assay components calculated from the CCTE_Deisenroth_DEVTOX-GLR_Pluri assay and it measures cell count. Using fluorescent nuclei staining, gain-of-signal activity can be used to understand changes in cell viability with fluorescent microscopy. It is designed to make measurements of nuclei counts as a surrogate for cell number, as detected with optical fluorescence microscopy by Perkin Elmer Harmony nuclei detection algorithm. To generalize the intended target to other relatable targets, this assay component is annotated to the cell cycle intended target family, where the subfamily is cytotoxicity.Data from the assay component CCTE_Deisenroth_DEVTOX-GLR_Pluri_CellCount was analyzed as 1 assay endpoint. The endpoint the percent change in the cell count relative to the 0.2% DMSO control in the CCTE_Deisenroth_DEVTOX-GLR_Pluri assay. Furthermore, this assay endpoint can be referred to as a primary readout, because this assay has produced multiple assay endpoints where this one serves as a measure of cytotoxicity.
# All assay protocols are aligned to the DevTox GLR-Endo assay workflow. Cells are seeded into 384-well microplates for 24 hours prior to initiating differentiation in defined media for a total duration of 48 hours. A total of two chemical exposures are administered in 24-hour intervals during the 48-hour differentiation period. At the assay termination point, cells are fixed and stained with a fluorescent dye demarcating the nucleus. High-content imaging is used to acquire brightfield and fluorescent channel images across 5 fields per well. Cell identification and mean biomarker fluorescence intensities are calculated with image analysis software to determine the total cell counts for viability assessment and the biomarker expression frequency for each lineage-dependent assay. A typical experimental design tests a 10-point concentration series (1 nM - 200 uM) for 28 compounds in single technical replicate. Assay plate controls include non-differentiated pluripotent cells (baseline control), lineage-specific differentiated cells (differentiation control), and DMSO solvent exposed differentiated cells (solvent control). Experiments typically comprise a minimum of four experimental replicates (n=4).
SMILES,AC50,outcome
CC/C(=C(/CC)c1ccc(O)cc1)c1ccc(O)cc1,1450 nM (active),–
CO[C@H]1/C=C/O[C@@]2(C)Oc3c(C)c(O)c4c(O)c(c(/C=N/N5CCN(C)CC5)c(O)c4c3C2=O)NC(=O)/C(C)=C\C=C\[C@H](C)[C@H](O)[C@@H](C)[C@@H](O)[C@@H](C)[C@H](OC(C)=O)[C@@H]1C,19800 nM (active),–
CCCCOC(=O)c1ccc(O)cc1,19800 nM (active),–
OCCO,–,inactive

# Test system: TTR (gene 7276)
# Test: CCTE_GLTED_hTTR_0.125uM: CCTE's human Transthyretin (hTTR) Inhibition Assay, with 0.125uM TTR, Great Lakes Toxicology and Ecology Division (GLTED) Lab (AID 2284431);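 note: hits lower the fluorescence signal relative to DMSO baseline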
# In short: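 Fluorescence (380 ex, 475 em) reported the ANSA probe remaining bound to 0.125uM human transthyretin. Chemicals were incubated with the protein for 2 hours; activity was scored as loss of signal against DMSO negative control.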
SMILES,AC50,outcome
CC/C(=C(/CC)c1ccc(O)cc1)c1ccc(O)cc1,21 nM (active),–
O=C(O)Cc1cc(I)c(Oc2ccc(O)c(I)c2)c(I)c1,22.4 nM (active),–
CCCCCCCCCC(=O)O,7040 nM (active),–
CC(C)(c1cc(Br)c(O)c(Br)c1)c1cc(Br)c(O)c(Br)c1,22.8 nM (active),–
CN(C)c1ccc(C(=C2C=CC(=[N+](C)C)C=C2)c2ccc(N(C)C)cc2)cc1,21600 nM (active),–
CCCCCCCCOC(=O)c1cc(O)c(O)c(O)c1,512 nM (active),–
CCCCOC(=O)c1ccc(O)cc1,2260 nM (active),–
CCCOC(=O)c1cc(O)c(O)c(O)c1,260 nM (active),–
Cc1oc2c(NC(=O)c3c(Cl)cccc3Cl)cccc2c1C(C)(C)O,1470 nM (active),–
COCC(C)OCC(C)OCC(C)O (stereo unspecified),–,inactive
CCCCCc1ccc(N)cc1,26300 nM (active),–
CCCCCCCCOc1ccc(C(=O)c2ccccc2)c(O)c1,25000 nM (active),–
